As a reminder, the AC50 is the concentration at which the activity in the assay is half-maximal.

Outcome and AC50 data for 10 molecules are collected here from PubChem BioAssay (EPA / NIEHS).

Test [1] is described as follows: ATG_M_19_CIS: Attagene CIS-FACTORIAL HepG2 Assay for M19 Transcription Factor (Internal Marker) (AID 2282939; active = hit-call score of the fitted dose curve at least 0.9, where 1 is the maximum; inactive = score below 0.9). To be noted: HepG2 Attagene CIS-FACTORIAL M19 internal marker reporter; actives raise or lower the signal. The method, boiled down:
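Signals come from fluorescence of labelled reporter-specific PCR fragments resolved by capillary electrophoresis, following 24 h treatment of HepG2 cells transfected with cis-promoter reporter units; activity was fitted in both directions relative to DMSO.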

In test [2] the target is Hepatocyte nuclear factor 6 (Homo sapiens) (UniProt Q9UBC0). In words: ATG_HNF6_CIS: Attagene CIS-FACTORIAL HepG2 Assay for human Hepatocyte Nuclear Factor 6 (HNF6) (AID 2282952; active = hit-call score of the fitted dose curve at least 0.9, where 1 is the maximum; inactive = score below 0.9). The conditions noted are these: HepG2 Attagene cis-factorial HNF6 reporter transcription; actives raise or lower the signal. The method, boiled down: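 Endogenous transcription factor activity in human HepG2 liver cells was captured through cis-regulated reporter constructs. After 24 h treatment, reporter mRNA was measured by RT-PCR with capillary electrophoresis, and activity was fitted in both directions relative to DMSO.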

The nature of test [3]: ATG_MRE_CIS: Attagene CIS-FACTORIAL HepG2 Assay for human Metal Responsive Element (MRE) (AID 2282954; active = hit-call score of the fitted dose curve at least 0.9, where 1 is the maximum; inactive = score below 0.9). The conditions noted are these: HepG2 MRE cis-reporter transcription, Attagene multiplex; actives raise or lower the signal. In outline:
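Measured here is mRNA induction from an MRE cis-element reporter in HepG2 after 24 h, quantified by fluorescence of labelled RT-PCR products on capillary electrophoresis; gain- and loss-of-signal fits use DMSO as baseline.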

Test [4] in a line: ATG_PBREM_CIS: Attagene CIS-FACTORIAL HepG2 Assay for human Phenobarbital-responsive Enhancer Module (PBREM) (AID 2282955; active = hit-call score of the fitted dose curve at least 0.9, where 1 is the maximum; inactive = score below 0.9). To be noted: HepG2 PBREM cis-reporter, Attagene multiplexed transcription; actives raise or lower the signal. The method, boiled down:
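Endogenous transcription factor activity was read from reporter transcripts in transiently transfected human HepG2 liver cells after 24 h dosing. RT-PCR products were fluorescently labelled, HpaI-cut and sized by capillary electrophoresis; activity fitted bidirectionally against DMSO baseline.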

Test [5] addresses X-box-binding protein 1 (Homo sapiens) (UniProt P17861). In words: ATG_Xbp1_CIS: Attagene CIS-FACTORIAL HepG2 Assay for human X-box Binding Protein 1 (XBP1) (AID 2282972; active = hit-call score of the fitted dose curve at least 0.9, where 1 is the maximum; inactive = score below 0.9). To be noted: HepG2 XBP1 cis-element reporter, Attagene multiplex; actives raise or lower the signal. The method, boiled down: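 Read-out: fluorescent reporter mRNA fragments resolved by capillary electrophoresis after RT-PCR. Human HepG2 liver cells carried transfected cis-promoter reporter units and were exposed to chemicals for 24 hours. Gain or loss of signal fitted relative to DMSO baseline.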

The target in test [6] is Hepatocyte nuclear factor 4-alpha (Homo sapiens) (UniProt P41235). In words: ATG_HNF4a_TRANS: Attagene TRANS-FACTORIAL HepG2 Assay for human Hepatocyte Nuclear Factor 4 alpha (HNF4a) (AID 2282982). The conditions noted are these: HepG2 HNF4a transactivation reporter, mRNA readout. In outline: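 Endpoint reflects transcriptional activation of a GAL4-UAS reporter by an HNF4a-GAL4 chimera in transfected HepG2 cells, 24 h post-dosing. Fluorescence from RT-PCR products separated by capillary electrophoresis; DMSO baseline.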

A short description of test [7]: ATG_M_06_TRANS: Attagene TRANS-FACTORIAL HepG2 Assay for M06 Transcription Factor (Internal Marker) (AID 2282983). To be noted: HepG2 Attagene TRANS M06 internal marker reporter. In outline:
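Human liver HepG2 cells bearing transiently transfected chimeric NR-GAL4 reporter units were treated with chemicals for 24 h. Total RNA was reverse-transcribed, reporter sequences amplified and labelled, then quantified by capillary electrophoresis. Activity was fitted upward relative to DMSO.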

The nature of test [8]: ATG_M_32_TRANS: Attagene TRANS-FACTORIAL HepG2 Assay for M32 Transcription Factor (Internal Marker) (AID 2282984).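 Note: transcript level of a background control reporter unit measured by RT-PCR and capillary electrophoresis.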 To be noted: HepG2 Attagene TRANS M32 internal marker reporter. In outline:
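Internal-marker readout from a multiplexed transcription reporter panel. HepG2 cells were transfected with GAL4-UAS reporter units, treated 24 hours, and reporter transcript levels determined by fluorescence after RT-PCR and capillary separation.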

Test [9] concerns the target human Retinoid X Receptor beta (RXRb), RXRB (gene 6257) (UniProt P28702). Kind of test: ATG_RXRb_TRANS: Attagene TRANS-FACTORIAL HepG2 Assay for human Retinoid X Receptor beta (RXRb) (AID 2283013). The method, boiled down:
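Chimeric receptor-Gal4 activity was assessed in transiently transfected human HepG2 cells after 24 h exposure. Transcripts from GAL4-UAS reporters were quantified by fluorescent RT-PCR and capillary electrophoresis, with DMSO as negative control and baseline.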

The nature of test [10]: TOX21_p53_BLA_p2_viability: Viability Assessment in the Tox21 HCT-116 p53 Agonism Beta-lactamase Assay, Phase 2 (AID 2283591).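 Note: compound exposure lasted 16 h at 37 °C; actives lower the ATP signal meaning cytotoxicity.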 The method, boiled down: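 HCT116 p53-bla cells, 4000/well, dosed after 5 h plating (217-fold dilution of DMSO stocks) and incubated 16 h at 37C. Viability taken as cellular ATP by CellTiter-Glo luminescence after 30 min RT; signal loss marks cytotoxicity.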

Test [11] concerns the target Cellular tumor antigen p53 (Homo sapiens) (UniProt P04637). Kind of test: TOX21_p53_BLA_p2_ratio: Tox21 HCT-116 p53 Agonism Beta-lactamase Assay, Ratio, Phase 2 (AID 2283592). The method, boiled down: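 Cleaved-to-uncleaved substrate ratio (460 vs 530 nm) measured in HCT116 cells with an inducible beta-lactamase reporter linked to p53 activity. Compounds incubated 16 h at 37C before 2 h room-temperature CCF4-AM loading.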

Test [12] has the same target. In words: TOX21_p53_BLA_p3_ratio: Tox21 HCT-116 p53 Agonism Beta-lactamase Assay, Ratio, Phase 3 (AID 2283596). The method, boiled down:
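Cells were seeded at 4000/well, rested 5 h at 37C, then dosed with DMSO compound solutions (217-fold dilution) for 16 h. CCF4-AM substrate was loaded for 2 h at room temperature, and the 460/530 nm emission ratio was fitted for gain of signal versus DMSO.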

Test [13] can be described thus: TOX21_p53_BLA_p5_viability: Viability Assessment in the Tox21 HCT-116 p53 Agonism Beta-lactamase Assay, Phase 5 (AID 2283600). In outline:
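Viability is taken from cellular ATP content, measured by luciferase luminescence in the same wells after the beta-lactamase ratio read. Cells are seeded at 4000 per well and exposed to DMSO-dissolved compounds, diluted 217-fold, for 16 h.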

Test [14] concerns the target Cellular tumor antigen p53 (Homo sapiens) (UniProt P04637). Kind of test: TOX21_p53_BLA_p4_ratio: Tox21 HCT-116 p53 Agonism Beta-lactamase Assay, Ratio, Phase 4 (AID 2283601). In outline:
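HCT-116 p53 beta-lactamase reporter cells (4000/well) preincubated 5 h, then compound (217-fold dilution of DMSO stock) for 16 h at 37C. CCF4-AM substrate added 2 h at room temperature; 460/530 nm emission ratio fitted upward versus DMSO.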

The nature of test [15]: ATG_NF_kB_CIS: Attagene CIS-FACTORIAL HepG2 Assay for human Nuclear Factor Kappa B (NF-kB) (AID 2282991; active = hit-call score of the fitted dose curve at least 0.9, where 1 is the maximum; inactive = score below 0.9). The conditions noted are these: HepG2 Attagene cis-factorial NF-kB reporter mRNA; actives raise or lower the signal. The method, boiled down: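 Readout is reporter transcript level, gain or loss versus DMSO, measured 24 h post-dose via RT-PCR, fluorescent labelling and capillary electrophoresis. Human HepG2 liver cells carried transiently transfected CIS reporter constructs reflecting endogenous factors.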

Test [16] has as its target Retinoic acid receptor RXR-alpha (Homo sapiens) (UniProt P19793). In words: ATG_RXRa_TRANS: Attagene TRANS-FACTORIAL HepG2 Assay for human Retinoid X Receptor alpha (RXRa) (AID 2283012). The method, boiled down: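 Measures exogenous chimeric NR-GAL4 activity in transfected HepG2 liver cells after 24 h of dosing. Induced reporter mRNA was detected by RT-PCR with capillary electrophoresis, and gain of signal was analysed against DMSO.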

For test [17], the target named is Cellular tumor antigen p53 (Homo sapiens) (UniProt P04637). In words: TOX21_p53_BLA_p5_ratio: Tox21 HCT-116 p53 Agonism Beta-lactamase Assay, Ratio, Phase 5 (AID 2283599). In outline:
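HCT-116 p53-bla cells (4000/well) plated 5 h, dosed with compound (217-fold DMSO dilution) for 16 h at 37 C; CCF4-AM substrate 2 h at room temperature. Activity is the 460/530 nm emission ratio (405 nm excitation), fitted in gain-of-signal direction versus DMSO.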

Test [18] is described as follows: ATG_TGFb_CIS: Attagene CIS-FACTORIAL HepG2 Assay for human Transforming Growth Factor (TGF) (AID 2282967; active = hit-call score of the fitted dose curve at least 0.9, where 1 is the maximum; inactive = score below 0.9). The conditions noted are these: HepG2 Attagene CIS TGFb reporter, mRNA transcription; actives raise or lower the signal. The method, boiled down: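 Bidirectional fitting relative to DMSO gave the endpoint. Underlying data: reporter mRNA from HepG2 cells carrying transiently transfected cis-regulated reporter constructs, harvested 24 h after dosing and analyzed by RT-PCR and capillary electrophoresis.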

A short description of test [19]: ATG_GRE_CIS: Attagene CIS-FACTORIAL HepG2 Assay for human Glucocorticoid Response Elements (GRE) (AID 2282947; active = hit-call score of the fitted dose curve at least 0.9, where 1 is the maximum; inactive = score below 0.9). To be noted: HepG2 GRE cis-reporter, Attagene multiplex mRNA; actives raise or lower the signal. In outline:
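Fluorescence intensity of reporter-specific cDNA fragments, separated by capillary electrophoresis, provides the signal. Constructs carry cis-regulating promoters in transiently transfected HepG2 liver cells; 24 h incubation; fitting is bidirectional against DMSO.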

In test [20] the target is Retinoic acid receptor alpha (Homo sapiens) (UniProt P10276). Kind of test: ATG_DR5_RAR_CIS: Attagene CIS-FACTORIAL HepG2 Assay for human Retinoic Acid Receptor Alpha (RARE), DR5 submotif (AID 2282934; active = hit-call score of the fitted dose curve at least 0.9, where 1 is the maximum; inactive = score below 0.9). To be noted: HepG2 Attagene cis-factorial RARE DR5 reporter, mRNA; actives raise or lower the signal. The method, boiled down:
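HepG2 cells transiently transfected with multiplexed reporter units; DR5 cis-element drives reporter through endogenous transcription factors. After 24 h dosing, reporter mRNA quantified by RT-PCR, fluorescent labeling, HpaI digestion and capillary electrophoresis; bidirectional fitting versus DMSO.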

Inconclusive results are not listed. Calls of active or inactive are those of the source. Rule for the calls, unless noted: active = hit-call score of the fitted dose curve at least 0.9, where 1 is the maximum; inconclusive = response in the unintended direction; inactive = score below 0.9.

Chain of Retinoic acid receptor RXR-alpha (Homo sapiens) (P19793 whole entry, looked up, the tested form may be a part): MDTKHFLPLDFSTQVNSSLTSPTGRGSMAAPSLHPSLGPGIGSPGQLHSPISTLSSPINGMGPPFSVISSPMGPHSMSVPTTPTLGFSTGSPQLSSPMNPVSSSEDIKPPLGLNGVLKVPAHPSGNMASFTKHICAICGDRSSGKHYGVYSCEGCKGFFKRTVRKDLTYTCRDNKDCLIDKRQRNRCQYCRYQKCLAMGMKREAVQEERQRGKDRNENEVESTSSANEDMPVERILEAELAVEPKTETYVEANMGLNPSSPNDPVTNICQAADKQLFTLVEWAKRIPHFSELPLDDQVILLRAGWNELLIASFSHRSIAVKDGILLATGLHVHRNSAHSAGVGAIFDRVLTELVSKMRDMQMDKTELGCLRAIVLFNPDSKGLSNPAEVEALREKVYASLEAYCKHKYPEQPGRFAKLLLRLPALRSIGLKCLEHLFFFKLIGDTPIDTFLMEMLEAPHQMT
Chain of X-box-binding protein 1 (Homo sapiens) (P17861 whole entry, looked up, the tested form may be a part): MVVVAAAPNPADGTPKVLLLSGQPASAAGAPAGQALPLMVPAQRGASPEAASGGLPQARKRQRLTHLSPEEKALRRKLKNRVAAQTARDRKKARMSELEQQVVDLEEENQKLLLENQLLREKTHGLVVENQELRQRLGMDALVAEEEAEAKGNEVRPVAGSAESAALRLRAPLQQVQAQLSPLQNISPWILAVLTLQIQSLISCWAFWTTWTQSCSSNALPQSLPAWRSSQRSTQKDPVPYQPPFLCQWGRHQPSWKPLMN
Chain of Hepatocyte nuclear factor 4-alpha (Homo sapiens) (P41235 whole entry, looked up, the tested form may be a part): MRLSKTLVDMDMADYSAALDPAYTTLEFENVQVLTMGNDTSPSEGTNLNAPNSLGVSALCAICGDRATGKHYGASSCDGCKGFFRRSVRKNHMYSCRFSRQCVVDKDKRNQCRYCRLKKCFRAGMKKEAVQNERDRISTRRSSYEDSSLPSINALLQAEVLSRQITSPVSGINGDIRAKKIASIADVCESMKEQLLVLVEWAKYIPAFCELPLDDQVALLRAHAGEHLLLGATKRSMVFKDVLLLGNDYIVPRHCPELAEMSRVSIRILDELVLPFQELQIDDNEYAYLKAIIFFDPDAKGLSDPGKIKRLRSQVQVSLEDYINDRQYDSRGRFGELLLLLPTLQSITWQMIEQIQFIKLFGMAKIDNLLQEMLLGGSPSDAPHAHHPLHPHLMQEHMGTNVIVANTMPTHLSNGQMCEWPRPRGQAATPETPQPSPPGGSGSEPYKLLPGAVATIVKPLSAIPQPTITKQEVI
Chain of human Retinoid X Receptor beta (RXRb), RXRB (gene 6257) (P28702 whole entry, looked up, the tested form may be a part): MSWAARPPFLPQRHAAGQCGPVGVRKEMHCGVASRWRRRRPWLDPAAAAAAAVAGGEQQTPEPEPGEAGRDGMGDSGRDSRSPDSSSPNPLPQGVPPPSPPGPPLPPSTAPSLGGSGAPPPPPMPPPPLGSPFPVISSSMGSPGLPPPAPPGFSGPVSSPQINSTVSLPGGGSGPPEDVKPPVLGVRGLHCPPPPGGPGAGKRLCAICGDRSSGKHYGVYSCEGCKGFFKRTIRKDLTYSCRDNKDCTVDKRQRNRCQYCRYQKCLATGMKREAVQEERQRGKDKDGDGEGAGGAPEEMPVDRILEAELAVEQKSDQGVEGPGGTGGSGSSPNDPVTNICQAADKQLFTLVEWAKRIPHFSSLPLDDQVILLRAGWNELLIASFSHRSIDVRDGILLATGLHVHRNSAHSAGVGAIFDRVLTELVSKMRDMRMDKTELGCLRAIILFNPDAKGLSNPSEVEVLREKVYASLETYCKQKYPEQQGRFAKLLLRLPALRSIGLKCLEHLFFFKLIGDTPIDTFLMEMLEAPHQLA
Chain of Cellular tumor antigen p53 (Homo sapiens) (P04637 whole entry, looked up): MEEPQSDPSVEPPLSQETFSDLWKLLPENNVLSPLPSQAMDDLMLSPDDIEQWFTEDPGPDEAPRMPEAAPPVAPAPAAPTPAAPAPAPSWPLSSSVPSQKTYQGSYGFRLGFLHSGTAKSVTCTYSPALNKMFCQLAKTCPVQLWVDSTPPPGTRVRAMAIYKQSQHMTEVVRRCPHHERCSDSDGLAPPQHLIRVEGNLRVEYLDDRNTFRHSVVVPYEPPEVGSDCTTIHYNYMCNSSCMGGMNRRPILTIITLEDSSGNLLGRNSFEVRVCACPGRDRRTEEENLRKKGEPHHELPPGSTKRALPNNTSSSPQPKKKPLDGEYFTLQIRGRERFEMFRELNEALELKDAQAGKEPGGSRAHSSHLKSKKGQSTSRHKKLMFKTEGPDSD
Chain of Hepatocyte nuclear factor 6 (Homo sapiens) (Q9UBC0 whole entry, looked up): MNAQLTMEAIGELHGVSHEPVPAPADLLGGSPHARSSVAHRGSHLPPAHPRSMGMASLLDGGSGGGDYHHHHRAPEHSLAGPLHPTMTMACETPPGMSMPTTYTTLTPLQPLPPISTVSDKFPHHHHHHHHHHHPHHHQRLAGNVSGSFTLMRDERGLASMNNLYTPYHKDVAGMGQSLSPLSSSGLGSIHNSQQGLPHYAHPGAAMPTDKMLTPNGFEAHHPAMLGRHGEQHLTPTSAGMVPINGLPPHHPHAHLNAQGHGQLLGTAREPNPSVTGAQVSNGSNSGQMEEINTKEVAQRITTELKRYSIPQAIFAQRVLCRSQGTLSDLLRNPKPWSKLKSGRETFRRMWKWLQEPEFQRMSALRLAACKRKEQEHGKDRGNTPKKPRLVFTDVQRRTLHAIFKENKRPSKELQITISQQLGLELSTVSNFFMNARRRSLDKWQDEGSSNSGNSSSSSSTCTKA
Chain of Retinoic acid receptor alpha (Homo sapiens) (P10276 whole entry, looked up): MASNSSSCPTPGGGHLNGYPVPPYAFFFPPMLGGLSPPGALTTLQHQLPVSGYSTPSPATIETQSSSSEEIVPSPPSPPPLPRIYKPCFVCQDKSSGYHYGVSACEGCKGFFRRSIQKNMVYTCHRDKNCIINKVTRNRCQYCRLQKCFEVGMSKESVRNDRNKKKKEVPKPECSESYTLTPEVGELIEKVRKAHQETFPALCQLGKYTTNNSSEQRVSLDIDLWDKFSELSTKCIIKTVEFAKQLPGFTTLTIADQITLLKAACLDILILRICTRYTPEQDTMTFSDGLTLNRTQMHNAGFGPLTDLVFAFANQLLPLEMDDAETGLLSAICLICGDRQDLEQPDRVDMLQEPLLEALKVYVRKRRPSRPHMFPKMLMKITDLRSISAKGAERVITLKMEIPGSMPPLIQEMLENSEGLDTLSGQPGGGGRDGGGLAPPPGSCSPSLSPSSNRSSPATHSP

For the molecule `Cc1cc(C)c(S(=O)(=O)O)cc1N=Nc1cc(S(=O)(=O)O)c2ccccc2c1O`, the molecule was classed as inactive in [1], in [2], in [3], in test [4], in test [5] and in [6]. The molecule was called inactive in [7], in test [8], in test [9], in test [10], in test [11] and in [12]. Further, the call in test [13] and in test [14] was inactive.
With `O=C(O)c1cc(Cl)cc(Cl)c1O`, the molecule was called inactive in test [1], in test [3], in [5], in test [6], in test [7] and in test [15]. Further, the result in test [16], in [9], in test [10], in test [11], in [17] and in [13] was inactive. In [14], the result was inactive.
For the molecule `COc1ccccc1OCC(O)CO` (stereo unspecified), the result in [2], in test [18], in [5], in test [6], in [8] and in [15] was inactive. Moreover, the molecule was called inactive in test [9], in [10], in [11], in test [12], in test [17] and in test [13]. Moreover, the outcome in [14] was inactive.
As to `CCCN[C@H]1CCc2nc(N)sc2C1`, the result in [1], in test [2], in [3], in [4], in test [18] and in test [5] was inactive. Also, the call in test [15], in test [9], in test [11], in [12], in test [17] and in [13] was inactive. Moreover, the result in test [14] was inactive.
For the molecule `CC1=NN(c2cc(Cl)c(S(=O)(=O)O)cc2Cl)C(=O)C1N=Nc1ccc(S(=O)(=O)O)cc1` (stereo unspecified), the result in [1], in [3], in test [18], in [5], in test [7] and in test [15] was inactive. In addition, the outcome in test [9], in test [10], in [11], in test [12], in [17] and in test [13] was inactive. Besides, in test [14], the result was inactive.
`CC(O)(P(=O)(O)O)P(=O)(O)O`: the result in test [1], in test [2], in test [18], in [5], in [7] and in [16] was inactive. In addition, the call in [9] was inactive.
As for `OCCN(CCO)c1cccc(Cl)c1`, the call in test [1], in test [2], in [4], in [5], in test [6] and in test [7] was inactive. The call in test [15], in test [16], in test [9], in [10], in [11] and in test [12] was inactive. In addition, the outcome in test [17] and in test [14] was inactive.
In the case of `CC1=C(CC(=O)O)c2cc(F)ccc2/C1=C\c1ccc(S(C)=O)cc1` (stereo unspecified), the molecule was classed as inactive in test [1], in [19], in test [2], in test [3], in test [18] and in test [8]. For the same molecule, the molecule was called inactive in test [15], in [16], in test [9], in [10], in test [17] and in [13]. The AC50 in test [4] is 26 µM (active).
As for `NC(=O)c1ccc(N)cc1`, the call in test [20], in test [1], in test [19], in test [2], in [4] and in test [5] was inactive. The result in test [6], in [7], in test [15], in [9], in [10] and in test [11] was inactive. Further, the outcome in [13] and in test [14] was inactive.
On to `C/C=C(\C)C(=O)OCC/C=C\CC`, for which the result in test [20], in test [1], in [19], in test [2], in test [3] and in test [4] was inactive. For the same molecule, the molecule was classed as inactive in test [18], in test [5], in test [8], in test [15], in test [16] and in [9]. In addition, the molecule was called inactive in test [10], in [11], in test [12], in test [13] and in test [14].
